{"source": "PubChem BioAssay", "key": {"[1]": {"experiment": "EMT-state selective cytotoxicity in co-culture – imaging, PC-3E GFP, TEM4-18 mCherry, primary screen (AID 1345086);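 as to all read-outs here: cells exposed to compound for 72 h before imaging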;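 as to red/green cell ratio (normalised): normalised mesenchymal count divided by normalised epithelial count so high means epithelial killing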", "settings": "PC-3E GFP / TEM4-18 mCherry co-culture, imaging cell counts, at 1 µM; for red/green cell ratio (normalised): actives lie on both sides, counts scaled to control wells, 1 = unselective"}, "[2]": {"experiment": "blockers of polyQ-driven CASP3 activation – cell-based (AID 1583)", "settings": "polyglutamine-induced caspase-3 activation, cell assay; stronger effect = higher value;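 tested at 10 µM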"}, "[3]": {"experiment": "yeast 75Q aggregation reduction – 75Q-TubU reporter (AID 1593)", "settings": "Yeast 75Q polyglutamine aggregation reporter"}, "[4]": {"experiment": "restoration of touch response, mutant HTT neurons – whole organism, C. elegans mechanosensory neurons, N-terminal huntingtin (AID 1599)", "settings": "C. elegans polyQ-huntingtin mechanosensory neurons, stronger effect = higher value"}, "[5]": {"experiment": "blockers of cytochrome c efflux from mitochondria – biochemical, purified mitochondria (AID 1603);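 also: mouse liver mitochondria challenged with calcium chloride; signal normalized to the plate average as 100%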", "settings": "stronger effect = lower value"}, "[6]": {"experiment": "polyglutamine aggregate formation blockers (AID 1604)", "settings": "polyglutamine-induced protein aggregation inhibition assay; stronger effect = higher value; tested at 2.5 µM"}, "[7]": {"experiment": "glutamate transport activators, MN-1 cells, MN-1 cell line (AID 1612);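 also: tested at 1 µM final; 0% = mean of DMSO vehicle wells on each plate; positive means more glutamate uptake than control and negative means less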", "settings": "MN-1 motor neuron cells, stronger effect = higher value"}, "[8]": {"experiment": "75Q-TubH aggregate inhibition, S. cerevisiae, yeast (AID 1616)", "settings": "S. cerevisiae 75Q-TubH polyglutamine aggregation suppression; stronger effect = higher value"}, "[9]": {"test_system": "Aerobactin synthetase IucA (Klebsiella pneumoniae)", "experiment": "inhibition of K. pneumoniae IucA enzyme – biochemical, Tocris library, absorbance (AID 1345561; call rule not given here;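 also: 100% = enzyme without compound and 0% = no enzyme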)", "settings": "purified IucA enzyme assay, absorbance (OD) read-out; stronger effect = lower value;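 tested at 8 µM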"}, "[10]": {"experiment": "viability loss with induced miR-34 in A549 – imaging, A549 dox-inducible miR-34, nuclei and caspase counts, primary screen (AID 1347080;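 active = compounds whose cell count with miR-34 switched on is under 0.7 times the count with it off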)", "settings": "A549 miR-34 inducible, Hoechst nuclei count, 48 h"}, "[11]": {"experiment": "galactose survival enhancers in mitochondrial complex I cybrids – cell-based, galactose medium, ATP luminescence, primary screen (AID 1645843;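 active = z-score of at least 1.8 in each of two replicates, scored against plate mean and spread of sample wells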;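 also: positive z means more ATP and so rescue of galactose-driven cybrid death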)", "settings": "complex I mutant cybrid cells, 72 h, stronger effect = higher value"}, "[12]": {"experiment": "compounds altering viability of human ES cells (AID 493140; call rule not given here;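 also: cells exposed to compounds for four days before counting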)", "settings": "human embryonic stem cell survival screen; stronger effect = higher value"}, "[13]": {"experiment": "P. berghei load reduction in hepatocytes – cell-based, HepG2, luciferase luminescence, HepG2 viability, primary screen (AID 624349; in the data active = parasite load remaining mostly below about 12%, no sharp cut-off; inactive = mostly above about 10%;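 also: 100% = mean of DMSO negative control wells on the same plate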)", "settings": "P. berghei liver stage in HepG2, luciferase luminescence, concentration not given here; parasite load remaining: stronger effect = lower value; viability: measured here: HepG2 viability without parasites"}, "[14]": {"experiment": "viability loss in pontine glioma line – cell-based, SU-DIPG-XVII, MIPE5.0, CellTiter-Glo, qHTS, dose response (AID 1347060; cut-off not given, nearly all actives have AC50 up to about 26 µM)", "settings": "CellTiter-Glo ATP luminescence"}, "[15]": {"experiment": "viability loss in pontine glioma line – cell-based, SU-DIPG-XIII, MIPE4.0, CellTiter-Glo, qHTS, dose response (AID 1347061; cut-off not given, nearly all actives have AC50 up to about 37 µM;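 also: cells exposed to compound for 48 hours before readout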)", "settings": "CellTiter-Glo ATP luminescence"}, "[16]": {"experiment": "viability loss in pontine glioma line – cell-based, SU-DIPG-XXV, MIPE5.0, CellTiter-Glo, qHTS, dose response (AID 1347065; cut-off not given, nearly all actives have AC50 up to about 26 µM;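 also: cells exposed to compound for 48 hours before ATP readout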)", "settings": "CellTiter-Glo ATP luminescence"}, "[17]": {"experiment": "growth inhibition of DIPG cells – cell-based, MIPE4.0 library, CellTiter-Glo luminescence, qHTS (AID 1347066; cut-off not given, nearly all actives have AC50 up to about 30 µM;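 also: cells exposed to compound for 48 hours before readout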)", "settings": "SU-DIPG-VI viability, CellTiter-Glo ATP luminescence"}, "[18]": {"experiment": "JHH-DIPG-1 glioma cell viability, MIPE5.0 library, CellTiter-Glo luminescence, qHTS (AID 1347067; cut-off not given, nearly all actives have AC50 up to about 26 µM;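 also: cells exposed to compound for 48 hours before readout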)", "settings": "JHH-DIPG-1 glioma viability, CellTiter-Glo ATP luminescence"}, "[19]": {"experiment": "growth inhibition of DIPG cells – cell-based, MIPE5.0 library, qHTS (AID 1347068; cut-off not given, nearly all actives have IC50 up to about 30 µM)", "settings": "SU-DIPG-XXV viability"}, "[20]": {"experiment": "MELAS cybrid and Rieske KO viability enhancers – cell-based, MELAS cybrids, Rieske KO mouse fibroblasts, CellTiter-Glo, primary screen (AID 1508586;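 active = mean z-score across replicates of 1.96 or higher in either the MELAS or the Rieske mutant cell line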;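 also: z relative to plate mean and SD of compound and empty wells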)", "settings": "low glucose"}, "[21]": {"settings": "measured here: epithelial PC-3E GFP cell survival"}, "[22]": {"settings": "measured here: mesenchymal TEM4-18 mCherry cell survival"}, "[23]": {"settings": "stronger effect = lower value, cell number ratio, induced over uninduced"}, "[24]": {"settings": "measured here: relative caspase fold change +Dox/-Dox"}, "[25]": {"settings": "measured here: total cells with miR-34 induction, stronger effect = lower value"}, "[26]": {"settings": "measured here: total cells without miR-34 induction"}}, "note": "Where “and” joins values, the source holds several entries; their conditions need not be identical. Equal entries are not always repeated. Records with an inconclusive call do not appear. For part of these data: Measured potencies and affinities stand elsewhere. Calls of active or inactive are those of the source.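 The calls were made as follows, unless noted: active = compounds killing one labelled cell type while sparing the other, by normalised counts and ratio limits, not self-fluorescent; inactive = the rest.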", "data": [{"smiles": "CN(C)c1cccc2c(S(N)(=O)=O)cccc12", "values": [{"measurement": "red/green cell ratio (normalised)", "setting": "[1]", "result": "1.01 (inactive)"}, {"measurement": "normalised cell number", "setting": "[1]; [21]", "result": 1.15}, {"measurement": "normalised cell number", "setting": "[1]; [22]", "result": 1.16}]}, {"smiles": "CN(C(=O)OCc1ccccc1)C1C(O[C@@H]2OC(COS(=O)(=O)O)C(NC(=O)OCc3ccccc3)[C@H](OS(=O)(=O)O)[C@H]2OS(=O)(=O)O)OC2C[C@@H](NC(=O)OCc3ccccc3)[C@@H](OC3C(NC(=O)OCc4ccccc4)C[C@@H](NC(=O)OCc4ccccc4)[C@H](OS(=O)(=O)O)[C@H]3OS(=O)(=O)O)OC2C1OS(=O)(=O)O", "note": "(some centres undefined)", "values": [{"measurement": "red/green cell ratio (normalised)", "setting": "[1]", "result": "0.95 (inactive)"}, {"measurement": "normalised cell number", "setting": "[1]; [21]", "result": 1.05}, {"measurement": "normalised cell number", "setting": "[1]; [22]", "result": 1}]}, {"smiles": "COC(=O)c1c(Cl)nc(Cl)c2ccccc12", "values": [{"measurement": "red/green cell ratio (normalised)", "setting": "[1]", "result": "1.07 (inactive)"}, {"measurement": "normalised cell number", "setting": "[1]; [21]", "result": 0.85}, {"measurement": "normalised cell number", "setting": "[1]; [22]", "result": 0.91}]}, {"smiles": "Nc1cc2ccccc2[nH]c1=O", "values": [{"measurement": "red/green cell ratio (normalised)", "setting": "[1]", "result": "0.91 (inactive)"}, {"measurement": "normalised cell number", "setting": "[1]; [21]", "result": 1.14}, {"measurement": "normalised cell number", "setting": "[1]; [22]", "result": 1.04}]}, {"smiles": "CCCCCCCCCCCCCc1ccco1", "values": [{"measurement": "red/green cell ratio (normalised)", "setting": "[1]", "result": "1.13 (inactive)"}, {"measurement": "normalised cell number", "setting": "[1]; [21]", "result": 0.74}, {"measurement": "normalised cell number", "setting": "[1]; [22]", "result": 0.83}]}, {"smiles": "CCSC(SCC)[C@@H]1NC(=O)O[C@H]1[C@H](O)[C@H](O)CO", "values": [{"measurement": "red/green cell ratio (normalised)", "setting": "[1]", "result": "1 (inactive)"}, {"measurement": "normalised cell number", "setting": "[1]; [21]", "result": 1.12}, {"measurement": "normalised cell number", "setting": "[1]; [22]", "result": 1.12}]}, {"smiles": "C[C@@H]1O[C@@H](O[C@H]2[C@@H](Oc3cc(O)c4c(c3)O[C@H](c3ccc(O)cc3)CC4=O)O[C@H](CO)[C@@H](O)[C@@H]2O)[C@H](O)[C@H](O)[C@H]1O", "values": [{"measurement": "red/green cell ratio (normalised)", "setting": "[1]", "result": "1.11 (inactive)"}, {"measurement": "normalised cell number", "setting": "[1]; [21]", "result": 0.94}, {"measurement": "normalised cell number", "setting": "[1]; [22]", "result": 1.04}]}, {"smiles": "CC(C)C[C@@H](NC(=O)OCC1c2ccccc2-c2ccccc21)C(=O)O", "values": [{"measurement": "inhibition", "setting": "[2]", "result": -9.47, "unit": "%"}, {"measurement": "score", "setting": "[3]", "result": -0.27}, {"measurement": "rescue above control", "setting": "[4]", "result": 2.38}, {"measurement": "cytochrome c release ratio", "setting": "[5]", "result": 0.77}, {"measurement": "inhibition of aggregation", "setting": "[6]", "result": -14.3, "unit": "%"}, {"measurement": "glutamate uptake change", "setting": "[7]", "result": 4.64, "unit": "%"}, {"measurement": "aggregation suppression score", "setting": "[8]", "result": 0.0751}, {"measurement": "red/green cell ratio (normalised)", "setting": "[1]", "result": "0.8 (inactive)"}, {"measurement": "normalised cell number", "setting": "[1]; [21]", "result": 1.21}, {"measurement": "normalised cell number", "setting": "[1]; [22]", "result": 0.97}, {"measurement": "remaining activity", "setting": "[9]", "result": "97.5% (inactive)"}, {"measurement": "fold change", "setting": "[10]; [23]", "result": "0.883 (inactive)"}, {"measurement": "fold change", "setting": "[10]; [24]", "result": 0.962}, {"measurement": "cell count", "setting": "[10]; [25]", "result": 8270}, {"measurement": "cell count", "setting": "[10]; [26]", "result": 9370}, {"measurement": "z-score", "setting": "[11]", "result": "-0.5 (inactive)"}]}, {"smiles": "CC(C)[C@@H]1CCC(CO)=C[C@@H]1/C=C(\\CO)C(=O)O", "values": [{"measurement": "red/green cell ratio (normalised)", "setting": "[1]", "result": "0.88 (inactive)"}, {"measurement": "normalised cell number", "setting": "[1]; [21]", "result": 1.29}, {"measurement": "normalised cell number", "setting": "[1]; [22]", "result": 1.13}]}, {"smiles": "[N-]=[N+]=N[C@H]1[C@H](Sc2ccccc2)OC(CO)C(O)[C@@H]1O", "note": "(some centres undefined)", "values": [{"measurement": "red/green cell ratio (normalised)", "setting": "[1]", "result": "0.98 (inactive)"}, {"measurement": "normalised cell number", "setting": "[1]; [21]", "result": 1.08}, {"measurement": "normalised cell number", "setting": "[1]; [22]", "result": 1.06}]}, {"smiles": "COc1cc(OC)c2c(O)c(C(C)=O)c(C)cc2c1", "values": [{"measurement": "red/green cell ratio (normalised)", "setting": "[1]", "result": "1.01 (inactive)"}, {"measurement": "normalised cell number", "setting": "[1]; [21]", "result": 1.08}, {"measurement": "normalised cell number", "setting": "[1]; [22]", "result": 1.09}]}, {"smiles": "C[C@H]1OC(n2cc(F)c(=O)[nH]c2=O)C(O)[C@@H]1O", "note": "(some centres undefined)", "values": [{"measurement": "red/green cell ratio (normalised)", "setting": "[1]", "result": "0.91 (inactive)"}, {"measurement": "normalised cell number", "setting": "[1]; [21]", "result": 1.27}, {"measurement": "normalised cell number", "setting": "[1]; [22]", "result": 1.16}]}, {"smiles": "O=c1c(O)c(-c2ccc(O)cc2)oc2cc(O)cc(O)c12", "values": [{"measurement": "survival", "setting": "[12]", "result": "7.5 (inactive)"}, {"measurement": "parasite load remaining", "setting": "[13]", "result": "80.6% (inactive)"}, {"measurement": "viability", "setting": "[13]", "result": 69.5, "unit": "%"}, {"measurement": "red/green cell ratio (normalised)", "setting": "[1]", "result": "1 (inactive)"}, {"measurement": "normalised cell number", "setting": "[1]; [21]", "result": 1.03}, {"measurement": "normalised cell number", "setting": "[1]; [22]", "result": 1.03}, {"measurement": "remaining activity", "setting": "[9]", "result": "107% (inactive)"}, {"measurement": "outcome", "setting": "[14]", "result": "inactive"}, {"measurement": "outcome", "setting": "[15]", "result": "inactive"}, {"measurement": "outcome", "setting": "[16]", "result": "inactive"}, {"measurement": "outcome", "setting": "[17]", "result": "inactive"}, {"measurement": "outcome", "setting": "[18]", "result": "inactive"}, {"measurement": "outcome", "setting": "[19]", "result": "inactive"}, {"measurement": "fold change", "setting": "[10]; [23]", "result": "0.974 (inactive) and 0.869 (inactive) and 0.836 (inactive)"}, {"measurement": "fold change", "setting": "[10]; [24]", "result": "0.804 and 0.921 and 1.47"}, {"measurement": "cell count", "setting": "[10]; [25]", "result": "9050 and 8750 and 6630"}, {"measurement": "cell count", "setting": "[10]; [26]", "result": "9290 and 10100 and 7930"}, {"measurement": "z-score", "setting": "[20]; MELAS cybrid survival, CellTiter-Glo 48 h, stronger effect = higher value", "result": "-0.357 (inactive)"}, {"measurement": "z-score", "setting": "[20]; Rieske KO mouse fibroblast survival, CellTiter-Glo 72 h", "result": 0.291}, {"measurement": "z-score", "setting": "[11]", "result": "-0.765 (inactive)"}]}]}
